Results reported in PubChem BioAssay (NCATS).
Values joined by “and” are separate entries in the source; they are usually repeats but may differ in a detail not shown here. Identical values can stand only once. A number with no mark means an inactive call. Records with an inconclusive call do not appear. Where a call stands in place of a potency, no number is given. Active and inactive are the calls of the source. Unless noted, calls come from the whole dose curve; as a rule, active = well fitted curve in the direction sought with a large enough effect; inconclusive = small, poorly fitted or top-dose-only effect, or another doubt; inactive = no such curve, though single readings can be large; an effect the other way counts as inactive or inconclusive.

How the values were obtained:
[1] = Cellular Toxicity (caspase-3) BJ (AID 658)
Outline: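 Readout: Caspase-Glo 3/7 luminescence increase in BJ cells after 16 hr treatment at 37 °C. Staurosporine and tamoxifen served as positive controls; AC50 values came from Hill modelling of data normalized to DMSO and 10 uM staurosporine.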

[2] = Cellular Toxicity (caspase-3) SK-N-SH (AID 661)
Outline: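 Human SK-N-SH neuroblastoma cells, 1500/well, were exposed to compounds for 16 hours at 37 °C. Caspase-Glo 3/7 luminescence was normalized to DMSO (basal) and 10 uM staurosporine (100%), and AC50 came from a Hill fit.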

[3] = Cellular Toxicity (caspase-3) H-4-II-E (AID 663); settings: Potency: caspase-3 activation;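 note: cells exposed to compound for 16 hr before readout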
Outline: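 Apoptosis induction is scored as increased luminescence from caspase 3/7 substrate cleavage in rat hepatoma H-4-II-E cells exposed to compound for 16 hr. Activity is scaled between DMSO and 100 uM tamoxifen.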

[4] = Cellular Toxicity (caspase-3) N2a (AID 665);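 note: compound exposure lasted 16 h at 37 °C before readout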
Outline: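 Mouse N2a neuroblastoma cells, 1500 per well, treated 16 h at 37 °C in complete medium; caspase-3/7 activity by Caspase-Glo luminescence after 1 h. Normalized to DMSO and 10 uM staurosporine; AC50 from Hill fits.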

[5] = Cellular Toxicity (caspase-3) Renal Proximal Tubule (AID 667);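 note: cells exposed to compound for 16 hours at 37 °C before detection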
Outline: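 Primary rat proximal tubule cells, 1000/well, 5 h plating at 37 °C, then compound 16 h at 37 °C. Caspase-Glo 3/7 reagent, 1 h RT, luminescence. Normalized to DMSO (basal) and 10 uM staurosporine (100%); Hill-fit AC50.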

[6] = Cell Viability - LYMP2-019 (AID 973); note: nearly all actives have a fitted effect of over 55% in size
Outline: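 Human lymphoblastoid LYMP2-019 cells (2500/well) preincubated 5 h at 37 C, then treated 24 h at 37 C in complete medium. Viability by CellTiter-Glo ATP luminescence after 30 min at room temperature; AC50 from Hill fits.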

[7] = Cell Viability - LYMP2-023 (AID 975);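 note: cellular ATP measured by luciferase luminescence as viability proxy; series mostly up to about 92 µM; nearly all actives have a fitted effect of over 55% in size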
Outline: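 LYMP2-023 human lymphoblastoid cells, 2500/well, preincubated 5 hr at 37 C, then compound-treated 24 hr at 37 C in complete medium. CellTiter-Glo luminescence (ATP) after 30 min at room temperature; AC50 from Hill-equation fits; tetraoctylammonium bromide positive control.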

[8] = Cell Viability - LYMP2-006 (AID 978); note: series mostly up to about 92 µM; nearly all actives have a fitted effect of over 60% in size
Outline: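 Human lymphoblastoid cells, 2500 per well, were preincubated 5 hr at 37 C, then exposed to compounds for 24 hr at 37 C in complete medium. Viability was read as intracellular ATP by CellTiter-Glo luminescence; AC50 from Hill-equation fits of qHTS concentration-response data.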

[9] = Cell Viability - LYMP2-007 (AID 979);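 note: cells exposed to compound for 24 h before reading; nearly all actives have a fitted effect of over 60% in size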
Outline: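 Human lymphoblastoid LYMP2-007 cells (2500/well) preincubated 5 h at 37 C, then treated 24 h at 37 C in complete medium. Viability by CellTiter-Glo ATP luminescence after 30 min at room temperature; AC50 from Hill fits.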

[10] = Cell Viability - LYMP2-008 (AID 980); note: nearly all actives have a fitted effect of over 60% in size
Outline: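 LYMP2-008 lymphoblastoid cells (2500/well) plated 5 h, then treated 24 h at 37 C in complete medium. Viability read as intracellular ATP by CellTiter-Glo luminescence after 30 min at room temperature; AC50 from Hill fits.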

[11] = Cell Viability - LYMP2-014 (AID 983); note: series mostly up to about 92 µM; nearly all actives have a fitted effect of over 50% in size
Outline: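 LYMP2-014 human lymphoblastoid cells, 2500/well, treated 24 h at 37 C in complete medium; viability by CellTiter-Glo ATP luminescence after 30 min at room temperature. AC50 from Hill fits of qHTS concentration-response; tetraoctylammonium bromide positive control.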

[12] = biological target: Peroxisome proliferator-activated receptor gamma (Homo sapiens) (UniProt P37231); experiment: qHTS assay for small molecule agonists of peroxisome proliferator-activated receptor gamma signaling (AID 588536; active = well fitted curve in the direction sought with a large enough effect in the signal ratio, with a control signal flat, not every such curve was filed as active; the % refers to the signal ratio)
Chain of Peroxisome proliferator-activated receptor gamma (Homo sapiens) (P37231 whole entry, looked up): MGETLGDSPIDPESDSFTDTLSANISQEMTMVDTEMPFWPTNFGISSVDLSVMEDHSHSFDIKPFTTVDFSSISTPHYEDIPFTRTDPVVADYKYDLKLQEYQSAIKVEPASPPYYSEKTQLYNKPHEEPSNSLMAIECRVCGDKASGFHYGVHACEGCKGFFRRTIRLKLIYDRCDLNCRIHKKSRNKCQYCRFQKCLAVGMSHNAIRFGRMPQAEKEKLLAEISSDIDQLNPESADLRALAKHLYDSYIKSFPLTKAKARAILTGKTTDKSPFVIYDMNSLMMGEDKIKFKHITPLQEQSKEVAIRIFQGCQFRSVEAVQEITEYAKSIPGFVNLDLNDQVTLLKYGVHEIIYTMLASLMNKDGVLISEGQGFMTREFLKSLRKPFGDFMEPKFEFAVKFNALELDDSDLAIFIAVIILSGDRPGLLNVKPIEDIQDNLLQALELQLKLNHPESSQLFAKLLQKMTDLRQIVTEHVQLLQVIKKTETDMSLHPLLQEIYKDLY
Outline: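 Ratiometric blue/green fluorescence (405 nm excitation; 460 and 530 nm emission) from CCF4-loaded HEK293 reporter cells serves as signal. Exposure to test compounds lasts 16 h at 37 C in medium containing 1% charcoal/dextran-treated serum.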

[13] = Cell Viability - HUV-EC-C (AID 542); note: nearly all actives have a fitted effect of over 35% in size
Outline: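 HUV-EC-C human vascular endothelial cells, 1000/well, exposed to compound for 40 hr at 37 °C in complete medium. Intracellular ATP was read by CellTiter-Glo luminescence. AC50 came from Hill-equation fits of concentration-response data.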

[14] = Cell Viability - Mesenchymal (AID 546);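 note: cells exposed to compound for 40 hours before reading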
Outline: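 AC50 values reflect the drop in intracellular ATP in a human kidney mesenchymal line derived from normal glomeruli. Treatment lasts 40 hr at 37 °C in complete medium, and the signal comes from CellTiter-Glo luminescence.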

[15] = Cellular Toxicity (caspase-3) NIH 3T3 (AID 666);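 note: caspase signal read after 16 h compound exposure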; note: potency is the fitted concentration of half-maximal effect
Outline: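 Mouse NIH 3T3 fibroblasts (1000/well) treated 16 h at 37 C; caspase-3/7 activity measured by Caspase-Glo 3/7 luminescence after 20 min. Normalized to DMSO and 100 uM tamoxifen; AC50 from Hill fits.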

[16] = biological target: Voltage-gated inwardly rectifying potassium channel KCNH2 (Homo sapiens) (UniProt Q12809); experiment: qHTS Assay for Small Molecule Inhibitors of the Human hERG Channel Activity (AID 588834);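 note: lower thallium flux fluorescence means stronger hERG block; nearly all actives have a fitted effect of over 50% in size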; note: potency is the fitted concentration of half-maximal effect
Chain of Voltage-gated inwardly rectifying potassium channel KCNH2 (Homo sapiens) (Q12809 whole entry, looked up): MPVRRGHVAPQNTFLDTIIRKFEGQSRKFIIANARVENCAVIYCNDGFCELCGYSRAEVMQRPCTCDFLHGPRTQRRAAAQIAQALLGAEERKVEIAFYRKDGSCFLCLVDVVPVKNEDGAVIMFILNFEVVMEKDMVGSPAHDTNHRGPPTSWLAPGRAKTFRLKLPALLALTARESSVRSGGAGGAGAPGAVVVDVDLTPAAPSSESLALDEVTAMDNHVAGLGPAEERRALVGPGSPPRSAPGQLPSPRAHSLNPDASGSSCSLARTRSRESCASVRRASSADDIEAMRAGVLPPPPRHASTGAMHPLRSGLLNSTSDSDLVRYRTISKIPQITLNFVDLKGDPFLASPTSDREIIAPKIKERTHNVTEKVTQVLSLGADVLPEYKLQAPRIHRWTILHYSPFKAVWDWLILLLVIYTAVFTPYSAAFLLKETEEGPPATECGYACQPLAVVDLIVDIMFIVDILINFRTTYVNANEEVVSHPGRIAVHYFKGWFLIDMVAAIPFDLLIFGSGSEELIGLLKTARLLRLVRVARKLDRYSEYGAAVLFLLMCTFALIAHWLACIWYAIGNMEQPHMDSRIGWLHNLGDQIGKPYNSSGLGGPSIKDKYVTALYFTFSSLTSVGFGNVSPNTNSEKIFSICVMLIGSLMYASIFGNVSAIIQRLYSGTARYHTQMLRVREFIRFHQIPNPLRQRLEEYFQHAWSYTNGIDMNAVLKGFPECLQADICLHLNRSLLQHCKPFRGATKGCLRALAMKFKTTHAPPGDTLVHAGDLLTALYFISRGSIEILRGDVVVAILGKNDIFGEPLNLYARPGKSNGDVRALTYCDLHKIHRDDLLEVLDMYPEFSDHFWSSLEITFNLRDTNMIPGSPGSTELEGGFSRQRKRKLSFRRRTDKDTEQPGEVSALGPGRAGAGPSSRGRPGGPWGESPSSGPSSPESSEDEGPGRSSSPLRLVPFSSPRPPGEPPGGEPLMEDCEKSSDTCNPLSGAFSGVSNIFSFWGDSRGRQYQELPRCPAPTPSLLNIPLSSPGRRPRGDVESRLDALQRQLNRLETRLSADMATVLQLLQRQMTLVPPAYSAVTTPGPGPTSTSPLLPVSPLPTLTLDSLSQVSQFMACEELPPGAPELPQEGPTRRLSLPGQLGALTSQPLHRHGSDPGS
Outline: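 U2OS cells transduced with hERG via BacMam (MOI ~100), plated 2000/well, loaded with FluxOR thallium dye, compound ~10 min, then stimulation buffer; fluorescence decrease read kinetically; AC50 from Hill fits.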

[17] = qHTS assay for cell viability of HEK293 cells (AID 743288); settings: ATP luminescence (CellTiter-Glo), 18 h, active compounds read low; note: nearly all actives have a fitted effect of over 50% in size
Outline: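 Parental HEK293 cells were seeded at 2,000 cells/well, rested at least 5 h at 37 C, then exposed to compounds in DMSO for 18 h at 37 C. Viability was read as ATP-dependent luciferase luminescence after 30 min at room temperature.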

[18] = biological target: Nuclear receptor subfamily 1 group I member 2 (Rattus norvegicus) (UniProt Q9R1A7); experiment: qHTS assay for small molecule activators of the rat pregnane X receptor (rPXR) signaling pathway (AID 651751; call rule not given here); settings: rPXR reporter cells, luciferase (One-Glo), 24 h
Chain of Nuclear receptor subfamily 1 group I member 2 (Rattus norvegicus) (Q9R1A7 whole entry, looked up): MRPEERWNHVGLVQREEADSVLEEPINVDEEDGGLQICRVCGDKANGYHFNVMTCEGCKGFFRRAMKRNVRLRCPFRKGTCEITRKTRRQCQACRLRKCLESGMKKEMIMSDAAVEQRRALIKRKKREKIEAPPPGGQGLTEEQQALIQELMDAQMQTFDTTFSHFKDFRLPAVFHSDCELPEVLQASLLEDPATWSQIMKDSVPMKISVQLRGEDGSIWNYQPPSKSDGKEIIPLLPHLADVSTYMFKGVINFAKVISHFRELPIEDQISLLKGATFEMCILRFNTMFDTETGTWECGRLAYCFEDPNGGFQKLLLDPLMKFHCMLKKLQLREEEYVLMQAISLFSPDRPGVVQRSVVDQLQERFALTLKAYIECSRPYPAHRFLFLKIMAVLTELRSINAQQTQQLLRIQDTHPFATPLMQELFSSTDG

[19] = Cell Viability - H-4-II-E (AID 543); note: nearly all actives have a fitted effect of over 35% in size
Outline: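 Rat hepatoma H-4-II-E cells, 1500 per well, treated 40 h at 37 °C in complete medium. Cellular ATP read by CellTiter-Glo luminescence; AC50 from Hill fits of concentration-response.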

[20] = Cell Viability - LYMP2-020 (AID 986); note: series mostly up to about 92 µM; nearly all actives have a fitted effect of over 55% in size
Outline: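 Human lymphoblastoid LYMP2-020 cells (2500/well) preincubated 5 h at 37 C, then treated 24 h at 37 C. Viability measured as intracellular ATP by CellTiter-Glo luminescence after 30 min at room temperature; AC50 from Hill fits.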

Row | SMILES | outcome [1] | Potency [2] | Potency [3] | outcome [4] | outcome [5] | Potency [6] | Potency [7] | Potency [8] | Potency [9] | Potency [10] | Potency [11] | outcome [12] | Potency [13] | Potency [14] | Potency [15] | Potency [16] | max response [17] | max response [18] | Potency [19] | Potency [20]
1 | Cc1ccc2c(c1N)C(=O)c1ccccc1C2=O | inactive | inactive | inactive | inactive | inactive | inactive | inactive | inactive | inactive | inactive | inactive | inactive |  |  |  |  |  |  |  | 
2 | COP(=S)(OC)SCn1nnc2ccccc2c1=O | inactive | inactive |  | inactive |  | inactive | inactive | inactive | inactive | inactive | inactive | inactive | inactive | inactive | inactive | inactive | -22% | 0.903% and 4.17% |  | 
3 | O=[N+]([O-])c1cc(Cl)c(Cl)c(Cl)c1 | inactive | inactive | inactive | inactive | inactive |  | inactive | inactive | inactive | inactive | inactive | inactive | inactive | inactive | 25.1 µM (active) | inactive | -14.7% | -3.17% | inactive | inactive
4 | CCCCCCCCCCCCCl | inactive | inactive | inactive | inactive |  |  | inactive | inactive | inactive | inactive | inactive | inactive |  |  | inactive |  | -0.903% | 3.36% | inactive | inactive
5 | Cc1ccc(N)c(C)c1 | inactive | inactive | inactive | inactive |  | inactive | inactive | inactive | inactive |  | inactive | inactive | inactive | inactive |  | inactive | 1.36% | -0.287% | inactive | inactive
6 | CCCC[N+](=O)[O-] | inactive | inactive | inactive | inactive | inactive | inactive |  | inactive |  | inactive | inactive | inactive | inactive | inactive | inactive | inactive | -6.09% | 1.76% | inactive | inactive
7 | ClCCBr | inactive | inactive | inactive | inactive | inactive | inactive | inactive | inactive | inactive | inactive | inactive | inactive | inactive |  | inactive | inactive | -0.276% | -0.231% | inactive | inactive
8 | Cc1cc(N=Nc2ccccc2C)ccc1N | inactive |  | inactive | inactive | inactive |  | inactive | inactive | inactive |  | inactive | inactive |  |  | inactive | inactive | -13.3% and -11.6% |  |  | inactive
9 | CCOC(=O)CBr | inactive | inactive | inactive | inactive | inactive | inactive | inactive |  | inactive | inactive | inactive | inactive | inactive | inactive | inactive | inactive |  | 2.21% | inactive | inactive
10 | c1ccc(N=NNc2ccccc2)cc1 | inactive | inactive | inactive |  | inactive | inactive | inactive | inactive | inactive | inactive | inactive | inactive | inactive | inactive | inactive | 39.8 µM (active) |  |  | inactive | inactive
11 | O=C(O)C(Br)CBr (stereo not given) | inactive | inactive | inactive | inactive | inactive | inactive | inactive | inactive |  | inactive |  |  | inactive | inactive | inactive | inactive | -8.07% | -3.61% |  | inactive
12 | C1CC2OC2CC1C1CO1 (stereo not given) |  | inactive |  | inactive | inactive | inactive | inactive | inactive |  |  | inactive | inactive | inactive | inactive | inactive | inactive | -9.23% and -6.84% | -1.19% and -4.43% | inactive | inactive
13 | C(CCOCC1CO1)COCC1CO1 (stereo not given) |  | inactive |  | inactive |  | inactive | inactive | inactive | inactive | inactive | inactive |  | inactive | inactive | inactive | inactive | -15.1% | 2.78% | inactive | inactive
14 | CCOP(=S)(OCC)Oc1nc(Cl)c(Cl)cc1Cl | inactive | inactive |  | inactive | inactive |  | inactive | inactive |  | inactive | inactive | inactive | inactive | inactive | inactive |  | -7.97% [middle of 4 runs] | 6.81% [middle of 4 runs] | inactive | inactive
15 | Cc1cc(-c2cc(C)c(N)c(C)c2)cc(C)c1N |  | inactive | inactive | inactive | inactive |  |  | inactive | inactive | inactive |  | inactive |  | inactive | inactive | inactive | 7.5% | 14.1% | inactive | inactive
16 | Oc1c(Cl)c(Cl)cc(Cl)c1Cl | inactive | inactive | inactive | inactive |  | inactive | inactive | inactive | inactive | inactive | inactive | inactive |  | inactive | inactive | inactive | 1.93% | -8.76% |  | inactive
